Measured values reported in PubChem BioAssay.
Calls of active or inactive are those of the source.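 Rule for the calls, unless noted: active = visual image review flags a hit and inhibition of aggregation exceeds 20%; inconclusive = visual hit but inhibition at or below 20%; inactive = no hit on visual image review.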

Tests used:
[1] = inhibitors of TNFa-induced NFkB p65 translocation, primary screen, imaging, HUVEC, MLSMR starter and 10KST1 sets (AID 438;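 active = inhibition above 20% together with a positive visual image hit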;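 note: compound added about 3h40 before a 20 min TNFalpha stimulation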;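 for inhibition: signal is the nuclear over cytoplasmic p65 intensity ratio per well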); details: HUVEC TNFa-induced p65 nuclear translocation; cell count: measured here: nuclei count (cytotoxicity indicator), at 2.08 µM; inhibition: at 2 µM, stronger effect = higher value, 0% TNFa-plus-vehicle, 100% no-TNFa wells
[2] = inhibitors of mutant huntingtin aggregation, primary screen, imaging, exon1htt(103Q)mCFP cells, high-content imaging (AID 483); details: exon1htt(103Q)mCFP cell line, aggregate imaging, at 2 µM; inhibition of aggregation: stronger effect = higher value; nuclei count: measured here: cell count, toxicity;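 note: compound exposure lasted 3 days before fixation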;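 for nuclei count: percent of the per-plate median nuclei count of sample wells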
[3] = inhibitors of E-selectin induction by TNFa, primary screen, imaging, HUVEC, immunofluorescence, MLSMR starter and 10KST1 sets (AID 487;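 active = visually confirmed hit in the image check and inhibition above 20%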;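 for inhibition: signal is fraction of cell area covered by stained E-selectin grains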;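 for nuclei count: 100% = median nuclei count of all wells on the same plate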); details: HUVEC TNFalpha-induced E-selectin immunofluorescence imaging, at 2 µM; inhibition: stronger effect = higher value; nuclei count: measured here: cell number, toxicity
[4] = DUSP6 inhibitors restoring Erk phosphorylation by chemical complementation, primary imaging in DUSP6-transfected HeLa (AID 609;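 active = compounds giving at least 50% inhibition in the cell-based MKP-3 phosphatase rescue imaging test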;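 for inhibition: phospho-Erk level distribution per well compared with pooled transfected vehicle control wells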); details: HeLa MKP-3 transfected, phospho-Erk imaging KS statistic, at 10 µM, cells stimulated with TPA for 15 min
[5] = target: Dual specificity protein phosphatase 6 (Homo sapiens) (UniProt Q16828); assay: as above; details: HeLa MKP-3 transfected, phospho-Erk imaging KS statistic; at 10 µM; stronger effect = higher value; cells stimulated with TPA for 15 min
Dual specificity protein phosphatase 6 (Homo sapiens), sequence (Q16828 whole entry, looked up): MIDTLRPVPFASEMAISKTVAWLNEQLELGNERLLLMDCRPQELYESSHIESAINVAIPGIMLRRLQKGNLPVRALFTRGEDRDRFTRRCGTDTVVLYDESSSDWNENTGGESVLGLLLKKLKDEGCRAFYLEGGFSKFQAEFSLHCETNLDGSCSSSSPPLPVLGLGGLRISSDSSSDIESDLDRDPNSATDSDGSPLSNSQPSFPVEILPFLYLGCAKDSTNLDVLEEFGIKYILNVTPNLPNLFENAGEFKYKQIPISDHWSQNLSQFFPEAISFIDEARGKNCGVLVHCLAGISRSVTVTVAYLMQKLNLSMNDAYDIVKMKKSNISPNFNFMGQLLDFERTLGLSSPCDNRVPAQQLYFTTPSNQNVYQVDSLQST

[6] = target: Voltage-gated potassium channel subunit beta-2 (Rattus norvegicus) (UniProt P62483); assay: KvBeta enzyme negative modulators, primary screen, biochemical, NADPH fluorescence (AID 622;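 active = fluorescence slope higher than the sample average by over 3 SD, cut at about -0.22 in these data, passing the limit was not always enough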;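 note: slope of raw intensity against log time taken from 70 to 1610 s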); details: recombinant KvBeta, 4-cyanobenzaldehyde reduction, at 10 µM, stronger effect = higher value
Voltage-gated potassium channel subunit beta-2 (Rattus norvegicus), sequence (P62483 whole entry, looked up): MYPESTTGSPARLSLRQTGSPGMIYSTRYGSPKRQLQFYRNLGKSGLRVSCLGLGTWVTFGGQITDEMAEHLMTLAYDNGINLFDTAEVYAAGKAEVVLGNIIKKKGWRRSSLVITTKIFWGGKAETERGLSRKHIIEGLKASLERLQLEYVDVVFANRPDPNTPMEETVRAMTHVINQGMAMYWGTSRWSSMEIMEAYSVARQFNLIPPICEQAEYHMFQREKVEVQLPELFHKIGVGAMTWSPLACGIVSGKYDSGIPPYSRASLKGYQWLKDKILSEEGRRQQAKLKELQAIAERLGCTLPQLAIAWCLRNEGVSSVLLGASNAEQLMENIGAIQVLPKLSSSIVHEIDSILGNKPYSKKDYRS

[7] = target: Voltage-gated potassium channel subunit beta-2 (Rattus norvegicus) (UniProt P62483); assay: KvBeta positive modulators, primary screen, biochemical, NADPH fluorescence (AID 623;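 active = NADPH fluorescence slope more negative than the mean of all samples by about 3 SD, 99.7% confidence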;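 note: fluorescence intensity change per second fitted from 20 to 320 s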); details: Recombinant KvBeta, NADPH fluorescence decrease slope, 10 min; at 10 µM; stronger effect = lower value
[8] = target: Alpha-2C adrenergic receptor (Homo sapiens) (UniProt P18825); assay: modulators of alpha2C/GIRK thallium flux, primary screen, cell-based, HEK293 alpha2C/GIRK1/2 (AID 624;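 active = fluorescence slope after compound addition differing from the mean of all screened samples at 99.7% confidence, in either direction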;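 note: slope of fluorescence ratio to pre-addition baseline per second over 15 to 24 s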); details: thallium flux BTC fluorescence, at 10 µM, actives lie on both sides
Alpha-2C adrenergic receptor (Homo sapiens), sequence (P18825 whole entry, looked up): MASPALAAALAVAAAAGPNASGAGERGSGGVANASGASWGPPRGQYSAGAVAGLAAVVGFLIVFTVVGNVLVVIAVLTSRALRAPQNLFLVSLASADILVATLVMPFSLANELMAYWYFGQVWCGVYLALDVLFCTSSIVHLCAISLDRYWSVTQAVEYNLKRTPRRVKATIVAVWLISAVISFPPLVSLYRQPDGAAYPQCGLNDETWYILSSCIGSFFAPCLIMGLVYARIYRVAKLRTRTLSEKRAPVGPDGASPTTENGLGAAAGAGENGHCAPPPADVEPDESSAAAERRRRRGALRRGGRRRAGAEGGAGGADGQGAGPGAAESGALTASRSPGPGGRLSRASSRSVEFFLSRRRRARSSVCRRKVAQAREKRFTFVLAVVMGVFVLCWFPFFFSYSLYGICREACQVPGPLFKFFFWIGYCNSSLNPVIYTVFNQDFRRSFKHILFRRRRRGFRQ

[9] = target: Muscarinic acetylcholine receptor M4 (Homo sapiens) (UniProt P08173); assay: compounds altering M4/GIRK thallium flux, either direction, primary screen, M4 allosteric agonist project, cell-based, HEK293 M4/GIRK, BTC-AM (AID 625;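 active = fluorescence slope after compound addition differing from the mean of all tested samples at 99.7% confidence, mostly higher but some lower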;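 note: thallium influx through GIRK channels coupled to M4 in HEK293 cells with BTC-AM dye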); details: at 10 µM, actives lie on both sides
Muscarinic acetylcholine receptor M4 (Homo sapiens), sequence (P08173 whole entry, looked up): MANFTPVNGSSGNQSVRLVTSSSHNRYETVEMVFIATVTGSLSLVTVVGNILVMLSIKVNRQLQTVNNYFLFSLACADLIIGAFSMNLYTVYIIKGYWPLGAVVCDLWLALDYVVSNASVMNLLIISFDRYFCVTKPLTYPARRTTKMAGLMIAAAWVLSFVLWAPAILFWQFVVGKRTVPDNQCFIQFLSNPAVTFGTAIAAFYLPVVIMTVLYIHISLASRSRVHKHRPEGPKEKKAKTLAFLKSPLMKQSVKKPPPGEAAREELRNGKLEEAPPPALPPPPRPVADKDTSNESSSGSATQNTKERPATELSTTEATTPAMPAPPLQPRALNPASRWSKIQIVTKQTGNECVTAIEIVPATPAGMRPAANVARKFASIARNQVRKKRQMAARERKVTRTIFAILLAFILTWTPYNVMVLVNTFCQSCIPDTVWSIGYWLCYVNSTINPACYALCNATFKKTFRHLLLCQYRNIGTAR

[10] = inhibitors of larval lipid processing in zebrafish, primary screen, whole organism, PED6 fluorescence, gall bladder and intestine (AID 686;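 active = a full or partial loss of lipid-probe fluorescence in the fish gall bladder, intestine or both, judged by eye; inactive = no fluorescence loss, or compound toxic to the fish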;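 note: larvae 5 to 7 days old with five fish per well; signal comes from phospholipase A2 cleavage of quenched PED6 carried via bile; overnight exposure to compound and PED6 before scoring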); details: Zebrafish larvae PED6 lipid processing, fluorescence scoring; screened at 20 µM (by protocol)
[11] = inhibitors of Chlamydomonas gravitaxis, primary screen, whole organism, Chlamydomonas reinhardtii, WT vs cilia-less mutant, absorbance, 96-well (AID 463189;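 active = inhibition at or above 50% relative to wild type and mutant plate controls; inactive = inhibition below 50%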;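 note: 0% = wild type cc124 cells in DMSO and 100% = ciliumless bld1 mutant cells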); details: OD600 absorbance, 2 days, at 10 µM, stronger effect = higher value
[12] = inhibitors of Sendai virus-induced IRF3 signaling, primary screen, TLR/RLR signaling modifier project, cell-based, Sendai virus stimulus, luciferase, 10K MLSCN set (AID 602276;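 active = inhibition at or above 50% at 10 µM; inactive = inhibition below 50%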;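 note: firefly luciferase from ISG56 promoter only with Renilla not read in this screen; 0% = Sendai virus plus DMSO and 100% = medium plus DMSO without virus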); details: HEK293 RL24 IRF3 luciferase reporter, at 10 µM, stronger effect = higher value
[13] = inhibitors of poly I:C-induced TLR3 signaling, primary screen, cell-based, poly I:C stimulus, luciferase, 10K MLSCN set (AID 602277;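 active = inhibition of the reporter signal at or above 50%; inactive = inhibition below 50%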); details: HEK293-TLR3 RL24 IRF3 luciferase reporter, at 10 µM, stronger effect = higher value
[14] = measured here: cell density z-score
[15] = measured here: nuclear c-Myc green intensity z-score
[16] = measured here: nuclear pErk red intensity z-score, stronger effect = higher value

Row | SMILES | cell count [1] | inhibition [1] | inhibition of aggregation [2] | nuclei count [2] | inhibition [3] | nuclei count [3] | z-score [4, 14] | z-score [4, 15] | z-score [4, 16] | inhibition [5] | fluorescence slope [6] | NADPH fluorescence slope [7] | slope [8] | fluorescence slope [9] | outcome [10] | inhibition [11] | inhibition [12] | inhibition [13]
1 | COc1ccc(N2CCN(c3nc4c(c(=O)[nH]c(=O)n4C)n3CCCc3ccccc3)CC2)cc1 | 636 | 6.6% (inactive) | 2.8% (inactive) | 100% | -69.3% (inactive) | 112% | 0.546 | -1.43 | 0.632 | 14.7% (inactive) | -0.429 (inactive) | -3.7e-05 (inactive) | 0.0083 (inactive) | 0.0059 (inactive) | inactive | 1.13% (inactive) | 12.8% (inactive) | 18.8% (inactive)
2 | Cc1cc(C)c2c(N)c(C(=O)c3ccccc3)oc2n1 | 544 | -4.5% (inactive) | 6.6% (inactive) | 96.6% | -33.5% (inactive) | 134% | -0.541 | 1.87 | 0.479 | -3.95% (inactive) | -0.437 (inactive) | -2.9e-05 (inactive) | 0.00545 (inactive) | 0.00618 (inactive) | inactive | 14.6% (inactive) | -2.38% (inactive) | -28.6% (inactive)
3 | Cc1cc(N2C(=O)C(=O)/C(=C(/O)c3ccc(F)cc3)C2c2ccc(F)cc2)no1 (centres undefined) | 430 | -7.1% (inactive) | 10.1% (inactive) | 60.9% | -108% (inactive) | 122% | -1.41 | 1.25 | 1.07 | 1.04% (inactive) | -0.407 (inactive) | -3.1e-05 (inactive) | 0.00571 (inactive) | 0.0056 (inactive) | inactive | 0.694% (inactive) | 14.8% (inactive) | 7.49% (inactive)
4 | Cc1cc(Cn2ccnc2)c(C)cc1Cn1ccnc1 | 637 | -4.4% (inactive) | 7.9% (inactive) | 100% | -55.4% (inactive) | 124% | -0.00236 | 1.89 | -0.864 | -7.67% (inactive) | -0.463 (inactive) | -0.000121 (inactive) | 0.00445 (inactive) | 0.0041 (inactive) | inactive | 139% (active) | 19.2% (inactive) | 17.7% (inactive)
5 | CC(C)c1nc(NCC2CCCO2)c(C#N)c2c1COC(C)(C)C2 (centres undefined) | 354 | -4.5% (inactive) | 6.9% (inactive) | 86.9% | -236% (inactive) | 132% | -0.206 | -0.66 | -0.111 | -8.59% (inactive) | -0.461 (inactive) | -9.6e-05 (inactive) | 0.00432 (inactive) | 0.00335 (inactive) | inactive | -3.7% (inactive) | 20.5% (inactive) | 25.1% (inactive)
6 | Cc1ccc(S(=O)(=O)N2CCN(c3nc(C(C)C)c4c(c3C#N)CC(C)(C)OC4)CC2)cc1 | 604 | -7.5% (inactive) | -19.5% (inactive) | 102% | -19.5% (inactive) | 120% | 0.934 | 0.596 | -1.08 | 5.35% (inactive) | -0.441 (inactive) | -8.5e-05 (inactive) | 0.00654 (inactive) | 0.00645 (inactive) | inactive; toxic | -7.57% (inactive) | -1.31% (inactive) | 44.4% (inactive)
7 | O=C1C2CC=C(Cl)CC2C(=O)N1CNc1ccccn1 (centres undefined) | 549 | -1.9% (inactive) | 21.8% (inactive) | 86.4% | -24.7% (inactive) | 118% | -0.409 | 1.18 | -0.807 | 1.98% (inactive) | -0.446 (inactive) | -1.4e-05 (inactive) | 0.00475 (inactive) | 0.00609 (inactive) | inactive | -11.9% (inactive) | 11.3% (inactive) | 18.2% (inactive)
8 | CN1CCN(c2nc3c(c(=O)n(C)c(=O)n3C)n2Cc2cccc3ccccc23)CC1 | 371 | 4.9% (inactive) | 6.9% (inactive) | 109% | -77.4% (inactive) | 102% | -0.546 | -0.191 | 0.82 | -13.1% (inactive) | -0.457 (inactive) | -6.9e-05 (inactive) | 0.00582 (inactive) | 0.0044 (inactive) | inactive | 28.5% (inactive) | 9.16% (inactive) | 19.8% (inactive)
9 | CC(C)(C)c1ccc(O)c(N)c1 | 646 | -5.1% (inactive) | 18.9% (inactive) | 115% | -65.2% (inactive) | 138% | 0.287 | -1.2 | 0.0324 | -3.95% (inactive) | -0.526 (inactive) | -7e-05 (inactive) | 0.00563 (inactive) | 0.00646 (inactive) | inactive | 15.7% (inactive) | 8.96% (inactive) | 18% (inactive)
10 | CCCCc1nc(NCCN2CCOCC2)c(C#N)c2c1COC(C)(C)C2 | 472 | -7.6% (inactive) | -37.3% (inactive) | 122% | -75.1% (inactive) | 116% | -1.08 | 2.36 | -1.06 | 3.42% (inactive) | -0.542 (inactive) | 8.4e-06 (inactive) | 0.00518 (inactive) | 0.00481 (inactive) | inactive | 98.1% (active) | 15.9% (inactive) | 10.1% (inactive)
11 | CCN(CC)CCN1C(=O)C(=O)/C(=C(/O)c2c(C)[nH]c(C(=O)OC)c2C)C1c1ccco1 (centres undefined) | 572 | -11.8% (inactive) | -5.3% (inactive) | 105% | 26.1% (inactive) | 120% | -1.72 | 1.35 | -0.00455 | -11.9% (inactive) | -0.473 (inactive) | -1.4e-05 (inactive) | 0.00421 (inactive) | 0.00487 (inactive) | inactive | 4.53% (inactive) | 4.22% (inactive) | 6.98% (inactive)
12 | CC1(C(=O)CSc2nc3ccccc3s2)CCC(=O)O1 (centres undefined) | 609 | -11.4% (inactive) | -14.5% (inactive) | 78.9% | -179% (inactive) | 131% | 0.414 | -1.1 | -0.368 | -4.27% (inactive) | -0.471 (inactive) | -0.000167 (inactive) | 0.00616 (inactive) | 0.00529 (inactive) | inactive | 6.36% (inactive) | 6.48% (inactive) | 21.8% (inactive)
13 | CCSc1nc(O)c(C2OC(=O)c3c2ccc(OC)c3OC)c(=O)n1-c1ccccc1 (centres undefined) | 504 | 5.8% (inactive) | -6.1% (inactive) | 108% | -157% (inactive) | 146% | 0.533 | 0.786 | -0.555 | 1.98% (inactive) | -0.416 (inactive) | -4.4e-05 (inactive) | 0.00632 (inactive) | 0.00691 (inactive) | inactive | -7.19% (inactive) | 13.8% (inactive) | 25.6% (inactive)
